Calls of active or inactive are those of the source. Unless noted, how the calls were made is not given here.

Z-score data for 20 compounds are collected here from PubChem BioAssay.

Experiment [1] can be described thus: Plasmodium falciparum growth inhibition, primary screen, strain 3D7, DAPI fluorescence, 100 nL (AID 1184).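 Further: parasites grown inside human red blood cells in medium with human serum.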 The settings on record: P. falciparum 3D7 growth, 3 d, higher = more signal.
The target of experiment [2] is Homeobox protein Hox-A13 (Mus musculus) (UniProt Q62424). Description: inhibitors of HoxA13-DNA binding, primary screen, biochemical, fluorescence polarization, labeled oligonucleotide (AID 1185). The settings on record: 15 min, higher = more signal, called active from +8 up or from −8 down. Background: Polarisation of emitted light reports the rotation of a fluorescent probe.

Experiment [3] in a line: inhibitors of hydroxyurea-induced Chk1 phosphorylation, primary screen, imaging, HeLa, phospho-Chk1 antibody, percent positive cells (AID 1186). The note with it: hydroxyurea-induced phospho-Chk1 immunofluorescence imaging, higher = more signal.
The nature of experiment [4]: inhibitors of hydroxyurea-induced Chk1 phosphorylation, primary screen, imaging, HeLa, phospho-Chk1 nuclear intensity (AID 1187). Further: test concentration not given here. The note with it: hydroxyurea-induced phospho-Chk1 immunofluorescence imaging, higher = more signal.

Sequence of Homeobox protein Hox-A13 (Mus musculus) (Q62424 whole entry, looked up): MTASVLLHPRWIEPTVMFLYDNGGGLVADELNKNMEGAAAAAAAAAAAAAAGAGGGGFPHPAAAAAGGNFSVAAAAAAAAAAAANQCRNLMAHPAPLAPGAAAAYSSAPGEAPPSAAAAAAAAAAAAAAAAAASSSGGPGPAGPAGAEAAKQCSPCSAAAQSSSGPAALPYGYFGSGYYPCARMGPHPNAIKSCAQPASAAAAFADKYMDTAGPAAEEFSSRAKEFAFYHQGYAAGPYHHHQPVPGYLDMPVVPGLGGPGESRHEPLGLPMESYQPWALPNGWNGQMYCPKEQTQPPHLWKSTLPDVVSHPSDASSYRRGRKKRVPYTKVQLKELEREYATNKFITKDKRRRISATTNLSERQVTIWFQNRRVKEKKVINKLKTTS

For the compound `CC1CC/C=C\[C@H]2OC34C=CCN(C(C)C)C(=O)[C@H]3N(C(CO)C(C)C)C(=O)[C@@H]4C2C(=O)O1` (stereo not given in full), the z-score is 0.639 in experiment [1], -4.54 (inactive) in experiment [2], -0.686 (inactive) in experiment [3] and -0.549 (inactive) in experiment [4].
On the same counts, the results for `C=C(COC)/C(=C/C[C@H](OC(C)=O)c1cccc(OCCO)c1)c1cc(C(=O)OC)ccc1OC` are -2.67, -2.39 (inactive), -0.283 (inactive) and -0.727 (inactive).
Taken in the same sequence, the figures for `CCOC(=O)C[C@H]1[C@H](OC(=O)c2cc3ccccc3oc2=O)[C@@H](NC(=O)c2ccccc2)c2cc(OCCCO)ccc2N1C(=O)Cc1ccc(OC)cc1` were -2.11, -0.814 (inactive), -0.35 (inactive) and -0.0607 (inactive).
On the same counts, the results for `CCOC(=O)C[C@H]1[C@H](OC(=O)c2ccc(C(=O)c3ccccc3)cc2)[C@@H](NC(=O)Cc2ccc(OC)cc2)c2cc(OCCCO)ccc2N1C(=O)Cc1ccc(OC)cc1` are -0.283, -2.01 (inactive), 0.0944 (inactive) and 0.0944 (inactive).
In the case of `Cc1ccc(S[C@]2(C(=O)NCCN3CCOCC3)CC(=O)N(Cc3cc(C(F)(F)F)cc(C(F)(F)F)c3)[C@@H]2c2ccc(CO)cc2)cc1`, the z-score is -0.578 in experiment [1], -1.78 (inactive) in experiment [2], -0.999 (inactive) in experiment [3] and -2.03 (inactive) in experiment [4].
With `C=C(CCCC)/C(=C/C[C@H](OC(=O)c1ccncc1)c1ccc(CO)o1)c1cnc2ccccc2c1`, the z-score in experiment [1] is -0.209; in experiment [2], -4.76 (inactive); in experiment [3], -0.762 (inactive); in experiment [4], -0.937 (inactive).
Take `O=C1O[C@H](c2ccccc2)[C@H](c2ccccc2)N2[C@H]1[C@@H](C(=O)NC[C@H](O)c1ccccc1)[C@]1(C(=O)Nc3ccc(C#CC4(O)CCCCCC4)cc31)[C@H]2c1ccc(O)cc1`: the z-score is 0.097 in experiment [1], -1.84 (inactive) in experiment [2], 0.104 (inactive) in experiment [3] and 0.572 (inactive) in experiment [4].
On the same counts, the results for `C=C(COC)C(=O)CC[C@@H](OC(=O)c1ccccc1-c1ccccc1C(=O)O)c1cccc(OCCO)c1` are -1.24, -4.82 (inactive), 0.273 (inactive) and -0.307 (inactive).
Taken in the same sequence, the figures for `NC(=O)NCC#Cc1ccc2c(c1)[C@]1(C(=O)N2)[C@H](c2ccc(OCCO)cc2)N2[C@H](c3ccccc3)[C@H](c3ccccc3)OC(=O)[C@H]2[C@@H]1C(=O)Nc1nc2ccccc2s1` were -0.745, 0.706 (inactive), 0.0953 (inactive) and 0.219 (inactive).
Taken in the same sequence, the figures for `CCCCC(=C=CC[C@@H](O)c1ccc(OCCO)cc1)C[C@@H](O)c1cc(Cl)cc(Cl)c1O` were -2.87, -3.4 (inactive), -0.806 (inactive) and -0.578 (inactive).
Consider `C=CCN1C(=O)[C@]2(O[C@H](CCn3cc([C@H](O)c4ccccc4)nn3)[C@@H]([Si](C)(C)c3ccc(OC)cc3)[C@@H]2C)c2cc(N3CCOC3=O)ccc21`, for which the z-score in experiment [1] was -2.91; in experiment [2], -4.64 (inactive); in experiment [3] it was -1.73 (inactive); in experiment [4] it was -1.22 (inactive).
Taken in the same sequence, the figures for `C=CCC(OC(C)=O)[C@@H]1[C@@H](N(Cc2ccc(-c3ccccc3)cc2)C(=O)c2ccc(-c3ccccc3)cc2)c2cc(OCCCO)ccc2N1C(=O)c1ccc(-c2ccccc2)cc1` (stereo not given in full) were -0.883, -0.513 (inactive), -0.293 (inactive) and 0.122 (inactive).
On the same counts, the results for `CC(C)(C)OC(=O)CC[C@@]12N=C(c3ccc(OCCCO)cc3)O[C@@H]1c1ccccc1CN(Cc1ccccc1)C2=O` are -2.3, -1.33 (inactive), -0.543 (inactive) and 0.0228 (inactive).
Taken in the same sequence, the figures for `CN(C)CCCC[C@@H]1NC(=O)[C@@H]2C[C@H](C(=O)NCCCCCNC(=O)CS)[C@H](c3cccc(OCCO)c3)N2C1=O` were -1.46, -1.12 (inactive), 0.27 (inactive) and 0.302 (inactive).
With `COc1ccc([Si](C)(C)[C@H]2[C@H](CC(=O)N3Cc4ccccc4C[C@H]3CO)O[C@@]3(C(=O)N(Cc4cccc(N5C(=O)COc6ccccc65)c4)c4ccccc43)[C@@H]2C)cc1`, the z-score is -2.22 in experiment [1], -1.82 (inactive) in experiment [2], -0.558 (inactive) in experiment [3] and -0.221 (inactive) in experiment [4].
For the compound `CO[C@H]1O[C@H](CO)[C@@H](OC(=O)CCc2ccccc2)[C@@H]2OC(=O)[C@H](Cc3ccccc3)C/C=C/C[C@@H](Cc3ccccc3)C(=O)O[C@@H]12`, the z-score was -1.58 in experiment [1], -2.71 (inactive) in experiment [2], -0.527 (inactive) in experiment [3] and -0.474 (inactive) in experiment [4].
On the same counts, the results for `COCCCNC(=O)[C@@]1(Cc2ccccc2CN=[N+]=[N-])COC(c2ccc(OCCCO)cc2)=N1` are -2.1, -4.83 (inactive), -0.742 (inactive) and -0.73 (inactive).
`COC(=O)c1c2oc(c1C(=O)OC)C(=O)N[C@@H](C(C)C)Cn1nncc1C1(CCCCC1)NC(=O)N[C@H](CO)CC2`: the z-score in experiment [1] was 0.0974; in experiment [2] it was -1.72 (inactive); in experiment [3] it was -0.259 (inactive); in experiment [4], 0.158 (inactive).
Taken in the same sequence, the figures for `O=C1c2ccccc2[C@](Cc2ccccc2I)(C(=O)O)[C@H](c2ccc(CO)cc2)N1Cc1ccccc1Cl` were 0.303, -4.18 (inactive), -0.679 (inactive) and -0.559 (inactive).
Taken in the same sequence, the figures for `CCCCCN1CC=CC23O[C@@H]4/C=C\CCC(C)OC(=O)C4[C@H]2C(=O)N(CCCO)[C@@H]3C1=O` (stereo not given in full) were -0.186, -3.86 (inactive), -0.183 (inactive) and 0.0885 (inactive).
